# Screens deposited in PubChem by several laboratories.
# Compounds with a hit are over-represented: about 4.7% of the library has one in this group of screens.
# SKKanGAS inh = SKKanGAS growth inhibition. S. pyogenes SKKanGAS, kanamycin growth, BacTiter-Glo, 6 h. inhibition, % at 7.5 µM. hit rate 1.3% among 300,000. AID 1662;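 active = mean replicate score, as percent of positive control median, at least 50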;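 note: strain carries kanamycin resistance gene driven by streptokinase promoter and grows in 40 µg/ml kanamycin; loss of luminescence reflects streptokinase promoter inhibition or plain growth inhibition; 0% = median of DMSO wells and 100% = positive control at its reference dose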
# tim10-1 inh = growth inhibitors of tim10-1 mutant yeast; S. cerevisiae tim10-1 ts strain growth, BacTiter-Glo, 24 h; inhibition, % at 20 µM; hit rate 2.2% among 330,000; AID 463190;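 active = inhibition of at least 40%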;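 note: mutant grown at 25 °C; 0% = DMSO wells with yeast and 100% = wells holding no yeast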
# TIM10 inh = TIM10 yeast growth inhibition; S. cerevisiae TIM10 strain growth, BacTiter-Glo luminescence, 24 h; inhibition, % at 10 µM; hit rate 1.4% among 330,000;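 active = inhibition of 40% or more at the single tested concentration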;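 note: wild-type TIM10 isogenic control strain grown at permissive 25 °C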
# tim23-1 inh = growth inhibitors of tim23-1 mutant yeast. hit rate 1.3% among 330,000. S. cerevisiae tim23-1 growth, BacTiter-Glo luminescence, 24 h. inhibition, % at 20 µM;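 active = growth inhibition of the mutant yeast at or above 50%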;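 note: temperature-sensitive mutant grown at 25 °C; plate controls were DMSO-treated mutant yeast for no effect and medium wells lacking yeast for full effect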
# PfHsp90 yeast 2 = reduces growth (ATP signal) of yeast expressing P. falciparum Hsp90. S. cerevisiae expressing PfHsp90, BacTiter-Glo ATP, 48 h; yeast lacking PDR1 and PDR3 efflux regulators. inhibition, % at 9.4 µM. hit rate 0.32% among 310,000;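 active = every replicate shows inhibition above about 80%, whatever the replicate mean, limit read from the data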;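 note: 0% = DMSO neutral controls and 100% = 20 µM radicicol positive controls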
# EBI2 block = antagonists of human EBI2 receptor; AID 651636; EBI2 beta-arrestin recruitment, luminescence, 7a,25-OHC stimulated; hit rate 0.81% among 360,000; inhibition, % at 5 µM; P32249; in the data active = inhibition above about 38%;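 note: enzyme fragment complementation signal reports receptor beta-arrestin coupling in cells; 0% = agonist plus DMSO wells and 100% = wells without agonist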
# Target sequence (P32249 whole entry, looked up, the tested form may be a part): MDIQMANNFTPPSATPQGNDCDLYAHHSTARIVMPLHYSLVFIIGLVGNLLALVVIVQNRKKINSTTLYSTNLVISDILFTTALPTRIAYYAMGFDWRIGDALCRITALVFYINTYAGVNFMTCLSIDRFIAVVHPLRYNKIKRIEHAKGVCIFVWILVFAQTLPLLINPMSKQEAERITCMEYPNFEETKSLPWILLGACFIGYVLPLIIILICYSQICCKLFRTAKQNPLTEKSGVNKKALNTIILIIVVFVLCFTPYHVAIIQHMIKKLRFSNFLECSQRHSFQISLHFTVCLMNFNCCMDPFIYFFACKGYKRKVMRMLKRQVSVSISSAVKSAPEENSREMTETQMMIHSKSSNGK
# tim23-1 confirm = tim23-1 yeast growth inhibition, confirmed; AID 463218; S. cerevisiae tim23-1 growth, BacTiter-Glo luminescence, 24 h; shares compounds with tim23-1 inh; hit rate 83% among 4,400; inhibition, % at 20 µM;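 active = inhibition above about 39% in either of two replicate wells at 20 µM, limit read from the data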;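 note: temperature-sensitive tim23-1 mutant grown at 25 °C; 0% = DMSO wells with yeast and 100% = medium wells without yeast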
# EBI2 antag conf = EBI2 (human) antagonism, single concentration confirmation; inhibition, % at 5 µM; hit rate 29% among 2,400; EBI2 beta-arrestin luminescence, 7a,25-OHC antagonism; shares compounds with EBI2 block;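 active = inhibition of at least 50%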
# EBI2 agonist = counter-screen for EBI2 antagonists: EBI2 agonist activity; shares compounds with EBI2 block; EBI2-expressing cells, agonist mode, luminescence, 60 min; 0% vehicle, 100% 7α,25-dihydroxycholesterol control; activation, % at 5 µM; 2,400 tested, under 10 active; AID 652000;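 active = activation of at least 50%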
# bGal cs = counter-screen for EBI2 antagonists: E. coli beta-galactosidase inhibition; shares compounds with EBI2 block; purified beta-galactosidase, luminescent Galacton Star, 15 min; inhibition, % at 5 µM; hit rate 1% among 2,400;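 active = replicate-average signal at least 3 plate SD below neutral wells, shown as high inhibition, flagging enzyme-inhibiting false positives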;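 note: 0% = DMSO wells with enzyme and 100% = wells lacking enzyme; higher means stronger loss of beta-gal luminescence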
# The depositor's hits bear a star; ? = inconclusive; . = not tested or not shown.
SMILES,SKKanGAS inh,tim10-1 inh,TIM10 inh,tim23-1 inh,PfHsp90 yeast 2,EBI2 block,tim23-1 confirm,others
C[C@H]1CC[C@H]2NCCN[C@H]2C1,-3,-7,0,-6,2,1,.,
Cc1cccc(C)c1-n1nnnc1C(c1cccc2ccccc12)N1CCC(n2c(=O)[nH]c3ccccc32)CC1 (configuration not stated),.,.,.,.,.,42*,.,EBI2 antag conf=35;EBI2 agonist=-1;bGal cs=-18
COc1ccccc1NP1(=O)OCC(C)([N+](=O)[O-])CO1 (configuration not stated),.,.,.,.,2,-17,.,
CCCCCCCCc1ccc(O)cc1,.,17,-2,51*,20,9,40*,
CCc1ccc(-c2nn(Cc3ccccc3)cc2C=O)cc1,7,33,30,54*,-42,-9,58*,
CN(C)C1=NP(N(C)C)(N(C)C)=NC(c2ccccc2)=N1,9,13,-2,-2,14,3,.,
CN1C(=O)N(C)C(=O)C(NS(=O)(=O)c2ccc(N)cc2)(c2ccccc2)C1=O,.,.,.,.,-17,-9,.,
CCCNC(=O)c1c(N)n(Cc2ccc3c(c2)OCO3)c2nc3ccccc3nc12,.,33,20,12,13,45*,.,EBI2 antag conf=36;EBI2 agonist=0;bGal cs=2
CCCOc1ccc(N2C(=O)CC(N3CC=C(c4ccccc4)CC3)C2=O)cc1 (configuration not stated),-12,35,26,28,-21,3,.,
COc1cc(/C=C2\C[C@H]3[C@@H]4CC=C5C[C@@H](N6CCCC6)CC[C@]5(C)[C@H]4CC[C@]3(C)[C@H]2O)cc(OC)c1OC,.,.,.,.,-31,15,.,
CCC(C)(C)n1nnnc1C(c1cccs1)N1CC=C(c2ccc(F)cc2)CC1 (configuration not stated),-3,21,39,57*,-4,15,52*,
CCOC(=O)[C@]12Cc3cc(Cl)ccc3[C@H]1N(C)C(=O)c1cc(OC)ccc12,.,.,.,.,.,2,.,
C#C[C@]1(O)CC[C@H]2[C@@H]3CCC4=Cc5nc6nc7ccccc7n6cc5C[C@]4(C)[C@H]3CC[C@@]21C,.,19,3,30,0,27,.,
CC(C)CCNC(=O)c1c(N)n(Cc2ccc3c(c2)OCO3)c2nc3ccccc3nc12,13,34,0,1,-5,48*,.,EBI2 antag conf=23;EBI2 agonist=0;bGal cs=-9
Cn1c(O)c(/C=N/NC(=O)c2ccncc2)c(=O)[nH]c1=S,1,5,12,6,.,5,.,
CC(=O)C1CCC2C3CCC4CC(O)CCC4(C)C3CCC12C (configuration not stated),8,34,11,56*,12,11,49*,
Cc1ccc(S(=O)(=O)Oc2ccccc2C=C2C(=O)N(C)C(=O)N(C)C2=O)cc1,0,33,38,73*,-4,0,75*,
CCS(=O)(=O)Nc1cccc(C(=C2CCCCC2)c2cnc[nH]2)c1,.,17,5,0,3,-5,.,
COc1ccc(C(c2nnnn2-c2ccc3c(c2)OCCO3)N2CCC3(CC2)C(=O)NCN3c2ccccc2)cc1 (configuration not stated),.,.,.,.,.,3,.,
O=c1c2ccccc2nc(/C=C/c2ccccc2O)n1-c1ccccc1O,17,24,5,9,-5,-6,.,
COc1ccc(CN2CCN(C(=O)COc3ccc4ccccc4c3)CC2)c(OC)c1,-1,17,19,20,6,78*,.,EBI2 antag conf=69*;EBI2 agonist=2;bGal cs=8
NC(N)=N/N=C/c1ccc(N(c2ccccc2)c2ccccc2)cc1,105*,-27,22,71*,24,-8,27*,
O=c1c2ccccc2nc(/C=C/c2ccccc2F)n1-c1ccccc1O,24,30,33,54*,8,1,48*,
Cc1cccc(C#N)c1,.,-7,4,-11,-5,6,.,
O=Cc1cn(Cc2ccc(Br)cc2)c2ccccc12,23,27,24,59*,-53,-3,39,
SMILES,SKKanGAS inh,tim10-1 inh,TIM10 inh,tim23-1 inh,PfHsp90 yeast 2,EBI2 block,tim23-1 confirm,others
COc1cccc(C2CC3C(=O)C=CC2N3Cc2ccccc2)c1 (configuration not stated),11,38,40,55*,4,-17,47*,
N#Cc1ccc(NC(=O)CN2C(=O)NC3(CCCCCCC3)C2=O)cc1Cl,.,-4,3,8,7,11,.,
Nc1c2c(nc3sc4c(c13)CCCC4)CCCCC2,0,-12,4,19,12,11,.,
CN(Cc1cccc(-c2ccncc2)c1)C(=O)Oc1ccccc1Cc1ccccc1,.,.,.,.,.,18,.,
O=C(O)c1[nH]c(=O)[nH]c(=O)c1F,-8,-12,-1,3,-45,-4,.,
N#CC(C#N)=C(C#N)c1ccc(Nc2ccccc2)cc1,6,16,-21,57*,0,-7,20,
C=CCN1C(=O)/C(=C/c2ccc(Br)s2)C(=O)NC1=S,0,21,17,56*,?,10,72*,
CN1C(=O)C(=Cc2ccccc2OCc2ccc(Cl)cc2)C(=O)N(C)C1=O,3,18,24,67*,8,-1,80*,
O=C(NC(=O)N1CCC2(CC1)OCCO2)c1ccc(Cl)cc1,6,5,1,3,4,6,.,
N#Cc1ccccc1Cn1cc(C(=O)c2cccs2)c2ccccc21,13,8,22,61*,5,2,13,
CCC(C)N1CCN(C(=O)COc2ccc3ccccc3c2)CC1 (configuration not stated),2,-20,2,-2,-9,91*,.,EBI2 antag conf=74*;EBI2 agonist=1;bGal cs=5
NS(=O)(=O)c1ccc(N=Cc2c(O)n(C3CCCCC3)c(=O)n(C3CCCCC3)c2=O)cc1,51*,24,32,52*,-6,40,46*,
CC(C)c1oc(=O)cc2c1[C@@H](O)[C@H]1OC(=O)[C@@]3(C)C[C@@H](O)[C@@H](O)[C@@]2(C)C13 (some centres not stated),2,3,1,-2,-5,7,.,
O=C(c1cc2cc(Cl)ccc2[nH]1)N1CCC2(CC1)OCCO2,4,20,23,27,-3,88*,.,EBI2 antag conf=66*;EBI2 agonist=2;bGal cs=-1
CC(=O)Nc1nnc(CCN(CCc2nnc(NC(C)=O)s2)[N+](=O)[O-])s1,-3,-23,-6,1,2,-10,.,
Cc1nonc1-c1nc(-c2nonc2N)n[nH]1,2,7,-11,11,2,-9,.,
